High-throughput results from PubChem.
AmpC inh detg = blocks E. coli AmpC beta-lactamase in detergent assay. AmpC hydrolysis of nitrocefin, absorbance 480 nm, 0.01% Triton. P00811. 370,000 compounds, 0.041% hits. Potency, µM (top dose mostly 114 µM), for inactives: at the highest dose activity change, negative = inhibition, usual class: inhibitors;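 also: potency is read from the fitted curve at half-maximal effect; 0% = no-compound wells and -100% = no-enzyme wells; nearly all actives have a fitted effect of over 25% in size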
Target sequence (P00811 whole entry, looked up): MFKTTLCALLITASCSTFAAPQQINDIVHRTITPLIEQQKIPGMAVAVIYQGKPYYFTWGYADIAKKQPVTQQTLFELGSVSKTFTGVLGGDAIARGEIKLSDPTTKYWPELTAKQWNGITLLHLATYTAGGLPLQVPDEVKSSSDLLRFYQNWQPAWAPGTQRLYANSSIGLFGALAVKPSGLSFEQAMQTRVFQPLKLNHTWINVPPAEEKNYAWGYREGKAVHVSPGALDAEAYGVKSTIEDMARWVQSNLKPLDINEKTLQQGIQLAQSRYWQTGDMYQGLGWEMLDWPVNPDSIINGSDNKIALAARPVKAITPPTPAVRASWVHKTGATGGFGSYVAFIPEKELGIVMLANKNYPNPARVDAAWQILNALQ
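20 mM phosphate pH 7.0 + 0.01% (detergent screen) or 0.0001% Triton X-100; 5.3 nM AmpC reagent; cpd preinc 15 min RT; nitrocefin (800 uM stock) to start; A480 q20 s × 4 min; Activity was normalised to no-enzyme and no-compound control wells.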
AmpC inh no detg = AmpC beta-lactamase inhibition without detergent | AID 485341 | Potency, µM (top dose mostly 57.1 µM), without a hit: at the top dose activity change, negative = inhibition, most hits filed as inhibitors | 330,000 compounds, 0.52% hits | AmpC nitrocefin hydrolysis, absorbance 480 nm, 0.0001% Triton;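 also: potency is read from the fitted curve at half-maximal effect; plate controls were no compound for no effect and no enzyme for full effect; nearly all actives have a fitted effect of over 20% in size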
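20 mM phosphate pH 7.0 + 0.01% (detergent screen) or 0.0001% Triton X-100; 5.3 nM AmpC reagent; cpd preinc 15 min RT; nitrocefin (800 uM stock) to start; A480 q20 s × 4 min; Activity was normalised to no-enzyme and no-compound control wells.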
Cycloheximide cs = counter-screen for Shiga toxin inhibitors: cycloheximide protein synthesis inhibition. cell reporter, cycloheximide protein synthesis inhibition counterscreen. max response, %. 300,000 compounds, 12% hits. AID 2314; in the data active = max response mostly above about 13%, no sharp cut-off; inactive = mostly below about 14%; also: read at 38.3 µM for the half of the compounds with a filed dose; 0% is about no effect
NS1 function inh = blocks influenza NS1 protein function; AID 2326; Potency, µM (doses to about 46.1 µM), for the others: at the highest dose activity, positive = more growth; 270,000 compounds, 0.4% hits; calls by dose curve; also: potency is read from the fitted curve at half-maximal effect; actives are rising curves; nearly all actives have a fitted effect of over 50% in size
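OD600 was taken as the measure of yeast growth restored by compound in an NS1-expressing S. cerevisiae strain. Cells had been washed out of glucose medium and diluted 1:100 into galactose -URA medium, pH 6.0.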
Shiga toxin inh = Shiga toxin inhibition. AID 2315. 290,000 compounds, 9.2% hits. Vero cells, Shiga toxin protein synthesis inhibition reporter. inhibition, % at 38.7 µM; in the data active = inhibition mostly above about 28%, no sharp cut-off; inactive = mostly below about 43%; also: 0% is about no effect
An asterisk follows results filed as active; ? = inconclusive; nt = no result shown; [ ] = dose if it differs, or a comment. This is one part of a sample in which hits are shown more often than they occur. Unless noted, calls follow the shape of the dose curve; as a rule, active = well fitted curve in the direction sought with a large enough effect; inconclusive = small, poorly fitted or top-dose-only effect, or another doubt; inactive = no such curve, though single readings can be large; an effect the other way counts as inactive or inconclusive.

SMILES	AmpC inh detg	AmpC inh no detg	Cycloheximide cs	NS1 function inh	Shiga toxin inh
Cc1cc(-c2ccc(Cl)cc2Cl)c(C#N)c(=O)[nH]1	-8%	-19%	21*	7%	44*
COC(=O)C1C(=O)C=C(Nc2ccc(F)cc2F)CC1c1ccccc1 (stereo not given)	-15%	-14%	21*	5%	55
CN(C(=O)c1cncc(Br)c1)C1C2CC3CC(C2)CC1C3 (stereo not given)	-21%	12%	19*	-10%	25
Cc1ccc(C)c(Cn2c3ccccc3c3cnn(CC(=O)NC(C)CCc4ccccc4)c(=O)c32)c1 (stereo not given)	18%	nt	nt	nt	nt
Cc1ccc(-c2c3c(nc4sc(C(N)=O)c(N)c24)CCC3)cc1	?	63%	29*	12%	95
O=C(CCSc1ccccc1)N1CCN(c2ccccc2)CC1	-7%	0%	39*	-30%	90*
CCC(=O)/C=C1/Sc2ccccc2N1CC	?	-17%	29*	-6%	121*
CCOC(=O)c1cc(NC(=O)c2ccc(C)cc2)c(=O)n2c1oc1ccccc12	-6%	nt	nt	nt	nt
CC(=O)N1CCN(S(=O)(=O)c2ccc(Cl)cc2F)CC1	-18%	-7%	18	nt	-15
COc1ccccc1N1C(=O)NC(=O)/C(=C/c2ccc3c(c2)Cc2ccccc2-3)C1=O	?	-18%	12	-2%	45*
COc1cc(Cl)c(C)cc1NC(=O)CSc1cc(-c2ccccc2)nc(C)n1	12%	nt	nt	nt	nt
CCCc1c(C(=O)Nc2cc(C(C)(C)C)on2)cnn1-c1ccccc1	0%	-25%	-2	1%	-6
O=C(OCc1nnc(-c2ccccc2)o1)c1cc(F)c(F)cc1Cl	0%	-1%	3	-5%	-3
CCc1nnc(NC(=O)c2cc(S(=O)(=O)N(C)c3ccc(OC)cc3)ccc2Cl)s1	5%	-13%	-4	-2%	-16
Cn1nnnc1SCc1nc2ccccc2[nH]1	-18%	-13%	34*	-3%	62
CCOC(=O)C1(Cc2ccc(OC)cc2)CCN(C(=O)C2=CCCC2)CC1	-11%	115%	1	-7%	22
CCC(=O)N1CCc2cc(Br)cc(S(=O)(=O)NCCc3ccc(OC)c(OC)c3)c21	5%	nt	nt	nt	nt
CC(=O)OC1CC2CCC1(C)C2(C)C (stereo not given)	nt	nt	-3	nt	-4
Cn1cc(CCC(=O)N2CCCC(N3CCN(c4ccccc4F)CC3)C2)cn1 (stereo not given)	2%	1%	7	-5%	16
Cc1ccnc(NC(=O)c2cccc(S(=O)(=O)N3CCCC3)c2)c1	2%	-12%	25*	0%	22
CC1CCN(C(=O)COC(=O)Cc2ccc(Br)cc2)CC1	-9%	31%	35*	4%	-4
Cc1cc(NC(=O)C(C)C)ncc1NC(=O)c1cccc(F)c1	-6%	-9%	-1	2%	0
O=C1NC(=O)C(Cc2ccc(OCCN3COc4ccccc4C3=O)cc2)S1 (stereo not given)	nt	nt	25*	nt	9
CC(C)Oc1cccc(C(=O)Nc2ccc(CN3CCOCC3)cc2)c1	3%	25%	16*	-5%	18
Cc1cnn(-c2cc(Oc3ccccc3)ncn2)c1	3%	1%	52*	-49%	112*
SMILES	AmpC inh detg	AmpC inh no detg	Cycloheximide cs	NS1 function inh	Shiga toxin inh
O=C(Oc1ccc2c(c1)OCO2)c1cccs1	0%	-23%	27*	-7%	40*
CCOC(=O)c1sc(NC(=O)c2ccccc2)cc1C	1%	-23%	70*	-71%	122*
COc1cc(-c2nc3nc[nH]n3c2Nc2ccc(C(C)C)cc2)ccc1O	11%	nt	nt	nt	nt
C[C@H](CO)N1C[C@H](C)[C@@H](CN(C)Cc2ccc(-c3ccccc3)cc2)Oc2c(NC(=O)Nc3ccc4c(c3)OCO4)cccc2C1=O	nt	50%	nt	nt	nt
Cc1ccc(CSc2sc(C(=O)c3ccccc3)c(N)c2C#N)cc1	0%	10µM*	-2	-3%	-12
Cc1nc2nc(-c3ccccc3)cn2nc1C	-10%	nt	28*	-10%	85*
O=C(NC1CCCCCC1)C1CCN(C(=O)c2cccc(Cl)c2)CC1	2%	25%	-2	1%	3
Cc1ccc2nc(-c3ccc(NC(=S)NC4CC(C)(C)NC(C)(C)C4)cc3)sc2c1	-7%	153%	12	nt	57
CCn1c(CN2CCC(C)CC2)nc2cc(NC(=O)c3ccc([N+](=O)[O-])cc3)ccc21	30%	nt	nt	nt	nt
COc1ccc(S(=O)(=O)Cc2ccc(C(=O)NC3CCCCCC3)o2)cc1	-3%	14%	-2	-13%	-3
COC(=O)c1ccccc1N=Cc1c(O)[nH]c(=O)[nH]c1=O	7%	-2%	8	10%	-6
CCc1ccc(C2=NN(c3ccc(S(N)(=O)=O)cc3)C(c3ccc(F)cc3)C2)cc1 (stereo not given)	0%	0.2µM*	-5	-10%	-3
CCOc1ccccc1NC(=S)/C(=C(\[O-])c1ccc2c(c1)OCCO2)[n+]1ccc(CC)cc1	-13%	44%	7	7%	-14
CC(=O)Nc1cccc(NC(=O)CSc2cn(CC(=O)N3CCCCCC3)c3ccccc23)c1	3%	nt	nt	nt	nt
COc1ccc(OC)c(S(=O)(=O)N/N=C\c2ccc3c(c2)OCO3)c1	-2%	-30%	44*	-8%	73*
CNC(=S)NNC(=O)c1ccc2c(c1)OCO2	5%	-8%	9	2%	52*
COc1cc(CN(C(=O)COc2ccc(C)cc2)c2ccccn2)cc(OC)c1OC	21%	nt	nt	nt	nt
CC(C)c1cc(C(=O)Nc2cccc(Cl)c2)no1	4%	-34%	30*	-66%	82*
Cc1ccc(COc2ccc(-c3nnco3)cc2)cc1	-12%	-8%	40*	-59%	67*
CN(C)c1ccc(/C=C/c2ccc3ccccc3[n+]2C)cc1	-3%	-22%	19*	-36%	23
O=C(O)c1cccnc1Br	-5%	-15%	-7	nt	-12
CC(=O)N1CCN(c2ccc(NC(=O)c3ccc4c(c3)OCCO4)cc2)CC1	?	-23%	16	3%	20
Cn1c(CCNC(=O)c2ccco2)nc2cc(NC(=O)c3ccco3)ccc21	-6%	0%	23*	-4%	49*
O=C(Nc1cccc(-c2nnco2)c1)c1cccs1	6%	-19%	1	-9%	12
O=C(Nc1cccc(Cl)c1)Nc1ccccc1C(=O)NCc1ccco1	0%	-20%	32*	3%	55*
SMILES	AmpC inh detg	AmpC inh no detg	Cycloheximide cs	NS1 function inh	Shiga toxin inh
O=C(CSc1n[nH]c(-c2ccccc2Br)n1)NCCN1C(=O)CSC1=O	0%	-10%	-2	-7%	-4
CC1CCN(CCCNC(=O)c2cc(Sc3ccc(F)cc3)nc3ccccc23)CC1	-3%	nt	nt	nt	nt
CC(C)(C)c1ccc(S(=O)(=O)c2cnc(SCC(=O)Nc3ccc4c(c3)OCCO4)[nH]c2=O)cc1	1%	nt	nt	nt	nt
COc1cccc(/C=N/n2nnnc2N)c1O	0%	-26%	21*	-7%	59*
CN(C(=O)c1cnc(N2CCOCC2)c2ccccc12)c1ccccc1F	5%	nt	nt	nt	nt
Cc1ccc(-c2nc(-c3ccncc3)no2)c(Cl)c1	-10%	-8%	35*	-35%	nt
COC(=O)N/N=C/c1ccc(Oc2ccccc2)cc1	-3%	-16%	46*	nt	92*
